# Measured values: PubChem BioAssay AID2751 (The Scripps Research Institute Molecular Screening Center, 2010)
# Values joined by “and” are separate entries in the source; they are usually repeats but may differ in a detail not shown here. Identical values can stand only once. Hit rate of the full screen: of about 320,000 compounds, about 2,200 (0.69%) were called active. This is one part of a sample in which actives are shown more often than they occur. No stated cut-off is given here; in the data, active means inhibition above about 43%; inactive means the rest. The source holds several records for some structures; these can differ, active in one and inactive in another.
# Target: Prolyl endopeptidase-like (Homo sapiens) (UniProt Q4J6C6)
# Sequence (Q4J6C6 whole entry, looked up): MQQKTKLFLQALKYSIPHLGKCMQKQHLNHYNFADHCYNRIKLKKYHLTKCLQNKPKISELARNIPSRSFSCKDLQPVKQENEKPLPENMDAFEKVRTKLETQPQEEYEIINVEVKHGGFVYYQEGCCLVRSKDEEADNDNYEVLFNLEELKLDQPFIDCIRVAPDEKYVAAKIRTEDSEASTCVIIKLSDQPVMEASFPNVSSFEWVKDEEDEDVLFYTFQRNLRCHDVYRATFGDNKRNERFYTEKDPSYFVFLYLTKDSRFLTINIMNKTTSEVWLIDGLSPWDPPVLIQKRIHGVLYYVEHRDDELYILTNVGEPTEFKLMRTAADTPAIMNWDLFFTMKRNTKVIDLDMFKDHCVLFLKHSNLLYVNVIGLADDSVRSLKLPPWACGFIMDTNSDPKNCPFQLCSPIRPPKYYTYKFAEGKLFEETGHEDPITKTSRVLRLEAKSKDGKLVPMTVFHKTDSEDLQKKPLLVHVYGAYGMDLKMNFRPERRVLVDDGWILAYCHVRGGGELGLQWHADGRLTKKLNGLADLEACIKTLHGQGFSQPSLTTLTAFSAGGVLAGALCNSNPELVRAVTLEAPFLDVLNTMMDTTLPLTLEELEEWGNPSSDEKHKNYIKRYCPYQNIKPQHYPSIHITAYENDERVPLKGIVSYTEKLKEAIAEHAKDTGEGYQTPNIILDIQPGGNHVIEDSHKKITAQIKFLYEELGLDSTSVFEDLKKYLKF
# Test: human PREPL activity-probe blockers – biochemical, fluorescence polarization, primary screen (AID 2751);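 further: 0% = enzyme with DMSO and 100% = wells lacking enzyme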
# Details: recombinant PREPL, fluorescence polarization activity-based probe; at 5.96 µM; stronger effect = higher value
row,Structure (SMILES),inhibition
1,CCCc1cc(=O)[nH]c2nnc(SCC(=O)Nc3nnc(SCC)s3)n12,0.4% (inactive)
2,CNC[C@H]1Oc2c(NC(=O)C3CCCCC3)cccc2C(=O)N([C@H](C)CO)C[C@@H]1C,1.75% (inactive)
3,O=C(NCc1ccccn1)c1ccc2nc(-c3ccco3)c(-c3ccco3)nc2c1,46.4% (active)
4,CCCCN(C(=O)c1ccc(C)o1)c1c(N)n(CCCC)c(=O)[nH]c1=O,-0.55% (inactive)
5,COC(=O)C1CCN(C(=O)c2cc(=O)[nH]c3ccccc23)CC1,-5.95% (inactive)
6,CCn1nc(C)cc1C(=O)N1CCCC(C(=O)c2cccc(OC)c2)C1 (stereo not drawn),-1.89% (inactive)
7,CCCn1c(SCC(=O)Nc2ccc(C)c(S(=O)(=O)N3CCOCC3)c2)n[nH]c1=O,3.91% (inactive)
8,CCc1ccc(/C=C2\SC(N3CCOCC3)=NC2=O)cc1,19.1% (inactive)
9,Cc1ccc(C)c(OCC(=O)N2CCN(C(=O)c3ccco3)CC2)c1,1.04% (inactive)
10,COc1ccccc1CNC(=O)CSc1nc(=O)n(Cc2ccncc2)c2c1CCC2,2.55% (inactive)
11,CCC(CO)Oc1cc(NC(=O)c2ccc(Cl)cc2)c2ncn(C(C)C)c2c1 (stereo not drawn),13% (inactive)
12,CCN1C(=O)c2cccc3c(S(=O)(=O)Nc4ccccc4O)ccc1c23,4.31% (inactive)
13,CCN1CC(CN(C)Cc2nc(-c3ccc(Cl)cc3)no2)CC1=O (stereo not drawn),18.3% (inactive)
14,COc1ccc(-c2cc(C(=O)Nc3ccccc3O)c3ccccc3n2)cc1,15.1% (inactive)
15,O=C1c2cccc3cccc(c23)C(=O)N1CCCCCc1n[nH]c(=S)o1,1.95% (inactive)
16,CCc1nc(NCCO)c(C#N)c2c1CCCC2,7.84% (inactive)
17,COC(=O)[C@H]1[C@H]2C[C@H]3c4[nH]c5ccccc5c4CCN3C[C@@H]2CC[C@@H]1O,16.7% (inactive) and 45.8% (active)

row,Structure (SMILES),inhibition
1,O=C1c2ccccc2C(=O)c2c1cccc2N1CCN(C/C=C/c2ccccc2)CC1,87.2% (active)
2,COc1ccc(C(=O)COC(=O)c2ccc([N+](=O)[O-])s2)cc1OC,34.6% (inactive)
3,Cc1ccc(N2CCN(C3=NC(=O)/C(=C\c4cccs4)S3)CC2)cc1,53% (active)
4,CC(C)N(Cc1ccccc1)C(=O)COC(=O)c1cnccn1,-8.35% (inactive)
5,CCN(Cc1ccccc1)C(=O)CN1C(=S)NC(C)(C)CC1C (stereo not drawn),-2.69% (inactive)
6,CC(C)n1c(CN2CCN(Cc3ccccc3)CC2)nc2ccccc21,-13.9% (inactive)
7,CC(C)Cc1nc(N2CCOCC2)c(C#N)c2c1CCC2,2.59% (inactive)
8,CCc1ccc(S(=O)(=O)Nc2ccc(C)c(NS(C)(=O)=O)c2)cc1,-2.02% (inactive)
9,Cn1c(CC2Sc3ccccc3NC2=O)nnc1SCC(=O)c1ccc(Cl)cc1 (stereo not drawn),-2.92% (inactive)
10,O=S(=O)(NCC1CC1)c1ccc(F)c(Cl)c1,-5.91% (inactive)
11,CCN1C(=O)c2cccc3c(N)ccc1c23,45.6% (active)
12,NC(=O)COc1ccc(/C=N/NC(=O)C2CCCN2S(=O)(=O)c2ccc(Cl)cc2)cc1 (stereo not drawn),11% (inactive)
13,CC1(C)CC[C@@]2(C(=O)O)C(C1)C1=CCC3[C@@]4(C)CC[C@H](O)C(C)(C)C4CC[C@@]3(C)[C@]1(C)C[C@H]2O (stereo partly drawn),21.2% (inactive)
14,CC1CCC2(CC1)NC(=O)N(CC(=O)c1ccc3c(c1)OCO3)C2=O (stereo not drawn),11.2% (inactive)
15,Oc1ccc2ccccc2c1N=Nc1nccs1,50.7% (active)
16,CC(C)(CNC(=O)c1ccc(Cl)c(S(=O)(=O)N2CCc3ccccc3C2)c1)N1CCOCC1,-27.3% (inactive)
